# Where “and” joins values, the source holds several entries; their conditions need not be identical. Equal entries are not always repeated. The panel holds about 83,000 compounds, 20% with a hit somewhere; the sample as a whole holds those more often.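 Plates (96-well) were seeded with cells, treated with compound at one concentration, and incubated for 48 hours before percent growth was determined.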 Calls of active or inactive are those of the source. Rule for the calls: active = growth percent below 10; inactive = the rest.
# Tested on: MDA-MB-468 breast
# Test: NCI-60 one-dose screen, 48 h (100 = growth as untreated, 0 = no growth, -100 = all killed)
# Settings: 10 µM unless noted
row,SMILES,growth
1,CCN(CC)CCCCCCNc1cc(OC)cc2cccnc12,23.4% (inactive)
2,CCNC(=O)Oc1ccc[nH]c1=O,86.9% (inactive)
3,COc1cc(-c2nccc3[nH]c(-c4ccc5cc[nH]c5c4)nc23)cc(OC)c1OC,-36.7% (active)
4,CC(=O)Nc1nc(C)c(C(=O)NNS(=O)(=O)c2ccccc2)s1,107% (inactive)
5,CN(C)CCOc1nc2c3cccnc3cc(-c3cccc(Cl)c3)c2c2ncccc12,2.18% (active)
6,CNCCOc1nc2c3cnccc3cc(-c3cc(OC)c(OC)c(OC)c3)c2c2ccncc12,-43.2% (active)
7,N#C/C(=N\Nc1ccc(F)cc1)C(=O)Nc1cc(-c2ccccc2)nn1-c1ccccc1,-21% (active)
8,CCOC(=O)CC(=O)CSC1=NC2C(NN1)N(C)C(=O)N2C (stereo not given),12.2% (inactive)
9,CC1(C)[C@@H](NOCCCN)CC[C@]2(C)[C@H]3C(=O)C=C4[C@@H]5C[C@](C)(C(=O)O)CC[C@]5(C)CC[C@@]4(C)[C@]3(C)CC[C@@H]12,-39.5% [100 µM] (active)
10,N#Cc1c(-c2ccccc2)cc(-c2ccccc2)n(CC(=O)O)c1=O,37.8% (inactive)
11,Nc1c(C(=O)Nc2cccc([N+](=O)[O-])c2)sc2nc3c(cc12)C(O)CCC3 (stereo not given),53.5% (inactive)
12,Cc1cc(NS(=O)(=O)c2ccc(N=Nc3cc(N=Nc4ccc(S(=O)(=O)Nc5cc(C)nc(C)n5)cc4)c4c(NC(=O)C(Cl)Cl)cccc4c3OC(=O)C(Cl)Cl)cc2)nc(C)n1 (tested in a mixture with another compound),103% (inactive) and 78.5% (inactive)
13,CCOC(=O)c1c(C)nc2ccccc2c1/C=C/c1ccc(F)cc1,-2.47% (active)
14,CS(=O)(=O)c1ccc2c(c1)c1c(n2C(=O)c2ccc(Cl)cc2)CCCC1,27.7% (inactive)
15,Cc1[nH]c(C(=O)Nc2ccccc2OC2CCNCC2)c(Cl)c1Cl,16.2% (inactive)
16,COc1ncnc2[nH]cc(CN3CCN(c4ccc(F)cc4)CC3)c12,108% (inactive)
17,CCCCCCCCn1ccc2cc(NC(=O)Cn3cc(CN4CCN(CC)CC4)nn3)ccc21,62.1% (inactive)
18,COc1cc(C(C)=C(c2ccc(OCCN(C)C)cc2)c2ccc(OCCN(C)C)cc2)ccc1F,93.3% (inactive)
19,Cn1cc(-c2ccc3cc(-c4ccc(CC(=O)Nc5cc(C(C)(C)C)on5)cc4)cnc3c2)cn1,30.7% (inactive)
20,COC(=O)[C@@H](OC)[C@@H]1Cc2cc3cc(OC4CC(OC5CC(O)C(O)C(C)O5)C(O)C(C)O4)c(C)c(O)c3c(O)c2C(=O)[C@H]1OC1CC(OC2CC(OC3CC(C)(O)C(O)C(C)O3)C(O)C(C)O2)C(O)C(C)O1 (stereo not given in full),-45.6% (active)

row,SMILES,growth
1,O=C(NCCCNC(=O)OCc1ccc2cccc(O)c2n1)OCc1ccc2cccc(O)c2n1,11.3% (inactive)
2,CC(=O)Nc1ccc(OC(C)=O)cc1,5.17% (active) and 92.5% (inactive)
3,CCN(CC)CCCNCCCNc1cc(OC)cc2cccnc12,-10.4% (active)
4,N#Cc1c(-c2ccc(Cl)cc2)nc(SCc2ccc(F)cc2)nc1N1CCNCC1,-62.5% (active)
5,NC(=O)c1cc(Cl)ccc1NC(=O)/C=C/c1ccccc1,30.7% (inactive)
6,CC(=O)OC1CC2CCC1(C)C2(C)C (stereo not given),103% (inactive)
7,NC1CCC(Nc2nc(NCc3ccc(-c4cccs4)nc3)c3ncn(C4CCCC4)c3n2)CC1 (stereo not given),-65.8% (active)
8,O=C(NNc1ccccc1)c1ccccc1,87.1% (inactive) and 103% (inactive)
9,CC1(C)OC(=O)C(=Cc2ccccc2Br)C(=O)O1,98.2% (inactive)
10,CNC(=O)c1c(NC(=O)c2ccccc2C(F)(F)F)sc2c1CCC(=O)C2,25.1% (inactive)
11,COc1cc(/C=C2\SC(N3CCCCC3)=NC2=O)ccc1OCCCCCCOc1ccc(/C=C2\SC(N3CCCCC3)=NC2=O)cc1OC,7.38% (active)
12,CCCCNC(=O)NS(=O)(=O)c1ccc(N2N=C(c3ccc(C)cc3C)CC2c2ccc(N(C)C)cc2)cc1 (stereo not given),60% (inactive)
13,C=C(CBr)[C@@H]1CC[C@]2(COC(C)=O)CC[C@]3(C)[C@H](CC[C@@H]4[C@@]5(C)CCCNC(C)(C)[C@@H]5CC[C@]43C)[C@@H]12,25.1% (inactive)
14,Nc1cc(-c2c[nH]c3ccccc23)nc2cc(-c3c[nH]c4ccccc34)nn12,52.1% (inactive)
15,CCOc1ccc2nc(-c3cccc(OCC(=O)NC(C)C)c3)nc(Nc3ccc(-c4cn[nH]c4)cc3)c2c1,21% (inactive)
16,CC1=C(C(=O)OCC2CCN(C(=O)OC(C)(C)C)CC2)[C@@H](c2cccc(C#N)c2)C2=C(CC(C)(C)CC2=O)N1,52.2% (inactive)
17,CS(=O)(=O)c1ccc(C(=O)Nc2ccc(Cl)c(-c3ccccn3)c2)c(Cl)c1,3.59% (active)
18,CC(C)(C)OC(=O)CN1CCc2c(sc3ncnc(N4CCN(c5ccc(F)cc5)CC4)c23)C1,92.3% (inactive)
19,NNC(=O)c1nc2ccccc2[nH]1,126% (inactive)
20,CC(C)CCSc1nc(-c2ccc(F)cc2)c(C#N)c(N2CCN(C)CC2)n1,98.3% (inactive)

# From PubChem BioAssay (NCI)
